Activity calls are given as the source filed them.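 The calls were made as follows: active = compounds that kill cultured T. brucei parasites with a half-maximal potency under 200 micromolar; inactive = compounds with no measurable potency.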
Experiment: Confirmatory Assay to Find Inhibitors of T. brucei phosphofructokinase: T. brucei in vitro Parasite Assay
Conditions: T. brucei brucei culture viability, Alamar Blue, 72 h
Source text: Various species of the protozoan family Trypanosomatidae are responsible for a range of serious human diseases in tropical and subtropical areas of the world. […] Many of the disorders caused by trypanosomatids are fatal if left untreated, but most currently used drugs are inefficient and toxic. […] Oxidative metabolism involving the mitochondrial tricarboxylic acid cycle and oxidative phosphorylation are repressed in these parasites, and recent RNA interference (RNAi) experiments have shown that even partial depletion of certain individual glycolytic enzymes can lead to the death of cultured parasites. One such glycolytic enzyme, phosphofructokinase (PFK), catalyzes the formation of fructose-1,6-bisphosphate (F1,6BP) and ADP from fructose-6-phosphate (F6P) and ATP, and in many metabolic circumstances makes an important contribution to the control of flux through the glycolytic pathway. As a specific glycolytic target, PFK is particularly attractive as it catalyzes the first irreversible step in glycolysis, and structural and kinetic studies have shown very substantial and essential differences from corresponding host enzymes, allowing for the discovery of parasite-selective inhibitors. Selected active compounds were additionally tested in a well-validated in vitro parasite assay to determine the relative potencies of lead compounds against live T. brucei cultures. H Chemical Genomics Center [NCGC] NIH Molecular Libraries Probe Centers Network [MLPCN] MLPCN Grant: MH092153-01 Assay Submitter (PI): Malcom Walkinshaw, University of Edinburgh
Dilutions of T. brucei brucei were incubated in modified Iscove's cell culture medium (supplemented with 10% FBS, 0.05 mM bathocuproine sulfonate, 1.5 mM L-cysteine, 1 mM hypoxanthine, 0.2 mM 2-mercaptoethanol, 1 mM sodium pyruvate and 0.16 mM thymidine) with titrations of compound for 72 hours. The cell density is adapted so that after 72 hours of incubation, the cells are at the end of the logarithmic growth phase (~5x104 tryps/mL). General morphology and motility were recorded after incubation, and Alamar Blue dye was added as a fluorescent marker of viability (ex530/em590) and read on a fluorescent plate reader following 4 hrs of incubation at 37 degrees C. The results of this assay were used to prioritize medicinal chemistry efforts in conjunction with the human cell toxicity assay to give a measure of relative parasite/host toxicity ratio.
With O=C(Cc1ccc(Cl)c(Cl)c1)Nc1ccc(S(=O)(=O)Nc2ccc(C(=O)O)cc2)cc1 the outcome was “inactive”. For Cc1cc(NS(=O)(=O)c2ccc(NC(=O)Cc3ccc(Cl)c(Cl)c3)cc2)no1, the Potency was 26.8 µM (active). In the case of Cc1cc(NS(=O)(=O)c2ccc(NC(=O)Cc3ccc(Cl)c(Cl)c3)cc2)on1, the Potency is reported as 157 µM (active). With COc1ccc(CC(=O)Nc2ccc(S(=O)(=O)Nc3cc(C)on3)cc2)cc1OC the outcome was “inactive”. In the case of Cc1cc(NS(=O)(=O)c2ccc(NC(=O)Cc3ccc(Cl)c(F)c3)cc2)no1, the Potency is reported as 38.9 µM (active). In the case of O=C(Cc1ccc(Cl)c(Cl)c1)Nc1ccc(S(=O)(=O)Nc2cccc(C(=O)O)c2)cc1, the Potency is reported as 105 µM (active). For O=C(Cc1ccc(Cl)c(Cl)c1)Nc1ccc(S(=O)(=O)Nc2ccon2)cc1, the Potency was 16.3 µM (active).
